Most compounds without a hit are left out; they make up all but 9.3% or so of the library.
NPC1 promoter act = activates the NPC1 promoter | Huh7 NPC1 promoter luciferase reporter, 24 h | Potency, µM (titrated, usually from 9.22 µM), hits mostly activators | 2.4% of 320,000 active; further: nearly all actives have a fitted effect of over 60% in size
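NPC1 promoter–luciferase Huh7 cells; 24 h compound; luminescence.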
Rab9 prom act = activators of Rab9 promoter; Huh7 Rab9 promoter-luciferase reporter, luminescence, 24 h; Potency, µM (highest dose often 9.22 µM), usual class: activators; 2.8% of 320,000 active; further: nearly all actives have a fitted effect of over 60% in size
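Steps: seed 1500 Huh7 Rab9-luc cells per well, rest 2 h at 37 °C; add compound in DMSO; incubate 24 h; add luciferase reagent, 10 min ambient; read luminescence.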
ELG1 genotoxic = genotoxicity induction in ELG1-luciferase HEK293T cells | HEK293T ELG1-luciferase reporter, luminescence, 16 h | Potency, µM (titrated, usually from 46 µM), usual class: activators | 1.3% of 330,000 active; further: nearly all actives have a fitted effect of over 60% in size
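ELG1-luciferase HEK293T cells, 2,000/well; compound pinned in; 16 hr, 37 °C, 5% CO2; ONE-Glo, 30 min RT; luminescence on CCD imager.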
ELG1 DNA repair = blocks ELG1-dependent DNA repair in HEK293T cells | 2.3% of 330,000 active | AID 504467 | HEK293T ELG1-luciferase reporter, luminescence, 16 h; DNA damage induced by 5-fluorouridine | Potency, µM (series often up to 46.1 µM), usual class: inhibitors; further: nearly all actives have a fitted effect of over 55% in size
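DMSO vehicle served as the neutral condition. Each well held 2,000 cells given 5-fluorouridine plus compound; after 16 hr at 37 °C/5% CO2, ONE-Glo was added and luciferase measured 30 min later.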
SMN2 splice enh = enhancers of SMN2 splice variant expression; 2.8% of 210,000 active; HEK293 SMN2-luciferase splicing reporter, luminescence, 30-36 h; Potency, µM (titrated, usually from 46.1 µM), actives largely listed as activators; further: nearly all actives have a fitted effect of over 55% in size
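HEK293 cells carry an SMN2 minigene-luciferase reporter in which exon 7 inclusion puts luciferase in frame. Cells were seeded at 2000 cells/well, attached for 10-12 hours, then exposed to compounds for 30-36 hours at 37C before ONE-Glo luminescence.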
FLuc counter = firefly luciferase modulation, counter-screen for miR-21 project | 6.9% of 360,000 active | AID 588342 | purified FLuc, Km substrates, luminescence inhibition | Potency, µM (top dose mostly 57.5 µM), actives largely listed as inhibitors; further: nearly all actives have a fitted effect of over 55% in size
Target sequence (P08659 whole entry, looked up): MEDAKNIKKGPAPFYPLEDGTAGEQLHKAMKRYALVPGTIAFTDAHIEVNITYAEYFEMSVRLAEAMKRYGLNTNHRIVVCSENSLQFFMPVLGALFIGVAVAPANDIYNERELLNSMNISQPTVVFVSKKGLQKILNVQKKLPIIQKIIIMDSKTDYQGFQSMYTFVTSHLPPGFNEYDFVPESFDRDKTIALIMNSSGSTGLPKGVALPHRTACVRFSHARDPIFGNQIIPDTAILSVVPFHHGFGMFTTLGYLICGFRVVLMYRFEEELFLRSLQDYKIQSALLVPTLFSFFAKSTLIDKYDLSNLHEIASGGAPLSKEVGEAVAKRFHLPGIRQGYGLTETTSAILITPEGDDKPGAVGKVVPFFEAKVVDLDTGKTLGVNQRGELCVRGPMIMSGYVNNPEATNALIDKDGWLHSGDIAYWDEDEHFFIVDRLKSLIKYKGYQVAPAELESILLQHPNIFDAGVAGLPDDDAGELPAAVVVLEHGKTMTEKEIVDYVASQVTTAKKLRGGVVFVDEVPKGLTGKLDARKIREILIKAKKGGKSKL
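Biochemical qHTS of compounds, final roughly 60 µM downward over six points, against 10 nM purified firefly luciferase using Km concentrations of substrates (10 uM D-luciferin, 10 uM ATP) in Tris acetate pH 7.5 buffer; luminescence output.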
Numbers stand for hits; – = inactive; ? = inconclusive; · = not tested or not shown; [ ] = dose if it differs, or a comment. The call rests on the fitted dose curve; in most records, active means well fitted curve in the direction sought with a large enough effect; inconclusive means small, poorly fitted or top-dose-only effect, or another doubt; inactive means no such curve, though single readings can be large; an effect the other way counts as inactive or inconclusive.

SMILES | NPC1 promoter act | Rab9 prom act | ELG1 genotoxic | ELG1 DNA repair | SMN2 splice enh | FLuc counter
CCS(=O)(=O)c1ncc(Cl)c(C(=O)Nc2ccc(C)cc2)n1 | – | – | – | ? | · | –
COc1ccc(OC)c(/C=C/C(=O)Nc2ccc(OC)nc2)c1 | – | – | – | – | – | ?
COc1ccc(S(=O)(=O)Nc2cccc(-c3ccc(N4CCCCCC4)nn3)c2)c(OC)c1 | ? | ? | ? | ? | · | 8.5µM
CC(=O)/C=C(\C)N=Nc1c(O)[nH]c2ccccc12 | – | – | – | ? | · | 13.5µM
CCOc1ccc(Nc2nc(N)nc(CN3CCN(c4ccccc4F)CC3)n2)cc1 | – | – | – | 16.4µM | – | –
CC(C)Cc1cc(C(=O)NCc2ccco2)no1 | ? | 4µM | ? | ? | · | 17µM
CCOC(=O)C1(CCCc2ccccc2)CCN(C(=O)CCCn2cncn2)CC1 | – | – | – | – | · | –
CC(C)C(=O)Nc1ccc(C(=O)c2ccccc2)cc1 | – | ? | – | ? | ? | ?
Cc1ccc(SCC(=O)c2ccc[nH]2)cc1 | ? | ? | ? | ? | ? | 24µM
O=C(COc1ccccc1)NS(=O)(=O)c1ccc(Cl)cc1 | – | – | – | – | · | 16.9µM
CC(C)CC(C(=O)NC1CCCC1)N(Cc1cccs1)C(=O)c1snc(C(N)=O)c1N (centres undefined) | – | – | – | 18µM | – | –
CC(OC(=O)c1ccco1)C(=O)Nc1ccc(C(F)(F)F)cc1 (centres undefined) | – | – | – | – | · | –
COc1ccc2sc(-c3ccc(SC)cc3)c(C#CCO)c2c1 | · | · | – | ? | · | ·
CCc1ccc(NC(=O)C(=O)NNC(=O)c2cccc(OC)c2)cc1 | – | – | – | – | · | ?
CCSc1nccc(-c2nn(-c3ccc(C)cc3)ccc2=O)n1 | – | – | – | 10µM | – | –
COc1ccc(OC)c(/C=C/C(=O)OCC(=O)Nc2cccc(C(C)=O)c2)c1 | – | – | – | – | – | –
CCOc1cc(/C=C2\SC(=NC)N(C)C2=O)cc(Cl)c1OC(C)=O | – | – | – | – | · | –
Cc1noc(C)c1-c1ccc2ncnc(NC3CC3)c2c1 | · | · | · | · | 7.9µM | ·
O=C(OCc1cc2ccccc2[nH]c1=O)c1ccccc1 | – | – | – | – | – | –
NC(=O)c1ccccc1OCc1nc2ccccc2s1 | ? | ? | ? | ? | · | 3.01µM
Cc1cccn2c(=O)c(C(=O)NCCc3ccc(Cl)cc3)cnc12 | · | · | · | · | · | 13µM
COc1cccc(C(=O)Nc2nnc(-c3ccccc3)s2)c1OC | 2.5µM | 1.8µM | ? | ? | · | 12µM
COc1cccc(N2CCN(C(=O)c3ccc(CS(=O)c4ccc(C)cc4)o3)CC2)c1 (centres undefined) | – | – | – | – | · | –
CCn1nc(C(=O)OCC(=O)NCC(C)C)c2ccccc2c1=O | – | – | – | – | – | –
COc1cc(C(=O)Nc2cccc(S(=O)(=O)N3CCCC3)c2)cc(OC)c1C | – | – | – | 29µM | · | –
SMILES | NPC1 promoter act | Rab9 prom act | ELG1 genotoxic | ELG1 DNA repair | SMN2 splice enh | FLuc counter
CCN(CCNC(=O)C1CCN(Cc2nc(-c3ccc(Cl)cc3)oc2C)CC1)c1ccccc1 | – | – | – | 16µM | – | –
COc1ccc(C2SCCN2C(=S)Nc2cccc(Cl)c2)cc1 (centres undefined) | – | – | – | – | – | –
CN(Cc1ccccc1)c1ccc([N+](=O)[O-])cc1C(=O)O | – | – | – | – | – | –
CSCCC(NC(=O)c1cccc(S(=O)(=O)N2CCOCC2)c1)c1nc2ccccc2[nH]1 (centres undefined) | – | – | – | – | · | ·
Cc1cc(C)cc(NC(=O)c2ccc(S(=O)(=O)C(F)F)cc2)c1 | – | – | – | – | – | 13µM
O=C1CC(Sc2nnc(-c3ccccc3O)o2)C(=O)N1c1ccccc1 (centres undefined) | – | – | – | – | – | ?
Cc1ccc(Nc2cc(C)nc3ccc(C)cc23)cc1 | – | – | – | 8.2µM | · | –
O=C(Nc1nc(-c2ccccc2)cs1)NC1CCCCC1 | – | – | 23µM | ? | – | ?
O=C(Nc1cccc(-c2nc3cccnc3s2)c1)c1ccco1 | – | – | – | ? | – | 11µM
Cc1ccccc1C(=O)N1CCc2cc(-c3csc(NC(=O)CN4CCCC4)n3)ccc21 | – | – | – | ? | · | ?
CC(C)(C)OC(=O)N[C@@H](Cc1ccccc1)c1nnc(S(=O)(=O)Cc2ccccc2)o1 | – | – | – | – | – | –
CN(C)S(=O)(=O)c1cccc(NC(=O)c2cncc(Br)c2)c1 | – | – | – | – | – | –
CN(C)c1ccc(CNC(=O)C2(C)C=CCN2C(=O)c2ccccc2)cc1 (centres undefined) | · | · | · | · | 15.8µM | ·
Cc1cc(C)c2sc(NC(=O)C3=COCCO3)nc2c1 | 0.56µM | 0.45µM | ? | ? | · | 2.1µM
COc1cccc(/C=N/Nc2snc(SC)c2C#N)c1 | ? | – | – | ? | – | 4.8µM
Cc1ccc(C(=O)Nc2ccc(C(F)(F)F)n(C)c2=O)cc1 | – | 3.2µM | ? | ? | 22µM | 4.3µM
Cc1ccc(NC(=O)c2sc3nc(-c4cccs4)ccc3c2N)cc1F | · | · | · | · | – | –
Cc1cc(Cl)ccc1OCC(=O)N1CCCCC1 | ? | – | 21µM | ? | ? | 17µM
CC(C)(C)c1ccc(OCc2nc(-c3ccccn3)no2)c(Br)c1 | · | · | · | · | 13µM | 3µM
COc1cc(-c2[nH]nc3c2C(c2ccoc2)C(C#N)=C(N)O3)cc(OC)c1OC (centres undefined) | – | – | – | ? | – | –
Cc1cccc(N2CCN(S(=O)(=O)c3c(C)nc4scc(C)n4c3=O)CC2)c1C | – | – | – | 25.9µM | – | –
C/C(=N\NC(=O)c1ccccc1[N+](=O)[O-])c1c(O)cc(C)oc1=O | – | – | – | – | – | –
CC(=O)Oc1ccc2c(=O)oc(-c3ccccc3)nc2c1 | – | – | – | – | · | 7.6µM
COc1ccccc1CNC(=O)COC(=O)c1c(C)nn(-c2ccccc2)c1Cl | – | – | – | ? | · | –
Cn1nnnc1SCCNC(=O)C1CCC(=O)N(CCc2ccccc2)C1 (centres undefined) | – | – | – | – | · | –
SMILES | NPC1 promoter act | Rab9 prom act | ELG1 genotoxic | ELG1 DNA repair | SMN2 splice enh | FLuc counter
C=CCn1c(SCC(=O)NCC)nnc1-c1cc2c(s1)CCC(CC)C2 (centres undefined) | – | – | ? | ? | ? | 12µM
COc1cc2c(cc1OC)CN(C(=O)Cc1ccccc1)CC2 | ? | – | – | – | · | –
O=C(c1cccs1)N1CCOCC1 | – | – | – | – | – | –
Cc1cccc(NC(=O)c2cc(=O)c3ccccc3o2)c1 | – | –[1.84 µM] | – | ? | · | ?
O=C(Nc1ccccc1SCC1CSc2nc3ccccc3c(=O)n21)c1cccc(Cl)c1 (centres undefined) | – | – | – | – | ? | –
Cc1ccc(CNc2nc3nc(C)c(Cl)c(C)n3n2)cc1 | · | · | · | · | – | ·
